Assay outcomes deposited in PubChem BioAssay by National Center for Advancing Translational Sciences (NCATS).
Sampled rows, rich in hits. Any-hit rate of the full collection: about 6.8%.
PINK1 expr mod: A Quantitative High throughput Screen to Identify Chemical Modulators of PINK1 Expression. Potency, µM (highest dose often 76.6 µM), without a hit: top-dose activation (PINK1 increase), actives largely listed as activators. PINK1 immunofluorescence, high-content cytometry, 24 h. 0.2% of 410,000 active. AID 624263, 2012; active means well fitted activation curve with a large enough effect; inconclusive means small, poorly fitted or top-dose-only effect; cell line not stated here; further: % of control where 0% means no effect; nearly all actives have a fitted effect of over 65% in size
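Cells are seeded, rested 12 hours, then given compound at five concentrations or DMSO for 24 hours. After fixation, blocking and antibody staining, PINK1 amount and mitochondrial localization are scored; CCCP serves as control.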
KB-3-1 tox: qHTS assay for MDR1-selective chemotherapeutics: Primary screen using the parental adenocarcinoma cell KB-3-1; Potency, µM (series often up to 46.1 µM), hits mostly cytotoxic; 1.4% of 400,000 active; KB-3-1 viability, CellTiter-Glo ATP luminescence, 72 h; further: on the % scale 0 is the no-effect control and ±100 the full control effect; nearly all actives have a fitted effect of over 60% in size
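Here the drug-naive KB-3-1 line serves as comparator for MDR sub-line selectivity; cells received compound titrations, 72 h at 37 °C, then CellTiter-Glo readout.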
SW480 rereplic: A quantitative high throughput screen for small molecules that induce DNA re-replication in SW480 colon adenocarcinoma cells; Potency, µM (titrated, usually from 46.1 µM), without a hit: at the highest dose re-replication activation, most hits filed as activators; 1.8% of 340,000 active; SW480 DNA re-replication, Hoechst DNA content imaging, 48 h; further: % of control where 0% means no effect; nearly all actives have a fitted effect of over 55% in size
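DNA re-replication was detected as more nuclei of elevated Hoechst intensity after 48 hr exposure to compound (23 nL pinned per well of 250 cells).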
MCF10A rerep: A quantitative high throughput screen for small molecules that induce DNA re-replication in MCF 10a normal breast cells; MCF 10A DNA re-replication, Hoechst nuclear intensity, 48 h; Potency, µM (titrated, usually from 46.1 µM), inactives show top-dose activity, positive = re-replication, most hits filed as activators; 2.9% of 350,000 active; further: % of control where 0% means no effect; nearly all actives have a fitted effect of over 50% in size
PTAP TSG101 blk: qHTS Assay for Iinhibitors of HIV-1 Budding by Blocking the Interaction of PTAP/TSG101; Fluorescence polarization, FITC-PTAP peptide / Tsg101 binding; Potency, µM (doses to about 115 µM), without a hit: at the highest dose activity change, negative = inhibition, most hits filed as inhibitors; Tumor susceptibility gene 101 protein (Homo sapiens), Q99816; 340,000 tested, under 10 active; active means well fitted inhibition curve with a large enough effect in the main read-out, with a control signal flat, not every such curve was filed as active; inconclusive means small, poorly fitted or top-dose-only effect, or effect the other way, or a change in a side signal; inactive means no such curve, though single readings can be large or run the other way; further: % of control where 0% means no effect
Target sequence (Q99816 whole entry, looked up): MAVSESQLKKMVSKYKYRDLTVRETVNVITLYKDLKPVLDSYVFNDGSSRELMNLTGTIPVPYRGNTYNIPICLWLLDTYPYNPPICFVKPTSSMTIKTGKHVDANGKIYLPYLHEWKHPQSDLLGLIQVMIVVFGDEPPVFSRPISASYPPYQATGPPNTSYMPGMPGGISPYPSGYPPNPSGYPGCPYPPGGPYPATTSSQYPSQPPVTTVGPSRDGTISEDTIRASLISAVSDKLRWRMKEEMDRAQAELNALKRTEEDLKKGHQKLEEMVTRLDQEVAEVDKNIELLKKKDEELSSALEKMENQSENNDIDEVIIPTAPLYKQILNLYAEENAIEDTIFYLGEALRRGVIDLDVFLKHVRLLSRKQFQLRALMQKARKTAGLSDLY
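FP read-out: FITC-PTAP peptide, 50 nM final, binding Tsg101 binding domain, 10 uM final; 20 min, r.t.; 10 mM HEPES pH 7.5, 0.15 M NaCl, 0.01% Tween 20, 3 mM EDTA, 0.1 mM TCEP.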
KB-V1 cytotox: qHTS assay for MDR1-selective chemotherapeutics: Primary screen using the drug-selected MDR subline cells KB-V1; KB-V1 MDR cells viability, CellTiter-Glo, 72 h; Potency, µM (top dose mostly 46.1 µM), hits mostly cytotoxic; 3.4% of 400,000 active; AID 1347076, 2019; further: on the % scale 0 is the no-effect control and ±100 the full control effect; nearly all actives have a fitted effect of over 60% in size
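Readout: CellTiter-Glo luminescence, 10 min after addition. Cells: KB-V1 MDR subline, 72 h at 37 degrees C with compound. Analysis: corrected, normalized data fitted to concentration-effect curves.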
* hit, by the source's call; i = inactive; ? = inconclusive; · = no result given; ! = not active in a repeat; [ ] = remark or other dose. Unless noted, the call rests on the fitted dose curve; in most records, active means well fitted curve in the direction sought with a large enough effect; inconclusive means small, poorly fitted or top-dose-only effect, or another doubt; inactive means no such curve, though single readings can be large; an effect the other way counts as inactive or inconclusive. Potency means the concentration at half of the fitted maximal effect.

SMILES | PINK1 expr mod | KB-3-1 tox | SW480 rereplic | MCF10A rerep | PTAP TSG101 blk | KB-V1 cytotox
O=C(Nc1ccccc1N1CCOCC1)C1CCN(S(=O)(=O)c2ccc(F)cc2)CC1 | 9% | i | 95% | 1% | -2% | ?
CN1C2=CC=CC=CC2=[N+](C)C12C([N+](=O)[O-])=CC(=[N+]([O-])[O-])C=C2[N+](=O)[O-] (stereo not drawn) | -1% | i | 0.65µM* | ? | -2% | i
Cc1ccc(-c2nnc(SCC(=O)Nc3ccc4c(c3)oc3ccccc34)n2C)c(Cl)c1 | ? | i | 0% | 9% | -3% | 2.6µM*
Cc1[nH][nH]c(=O)c1C(c1ccc(-c2cccc(Cl)c2)o1)c1c(C)[nH][nH]c1=O | 1% | i | 0% | 18µM* | -4% | i
O=C1CC(c2cccs2)c2cc3c(cc2N1)OCCO3 (stereo not drawn) | · | i | 4% | 18µM* | 1% | i
Nc1ccccc1SCC(=O)Nc1nc(-c2ccccc2)cs1 | 12% | 4.1µM* | 1% | ? | -5% | ?
CC(=O)c1nn(-c2cccc(Br)c2)cc1C(=O)c1ccc(Cl)cc1 | 0% | i | ? | 4.6µM* | -2% | i
COc1ccc(S(=O)(=O)c2c(Nc3ccc(F)cc3)sc(C(=O)c3ccc(C)cc3C)c2N)cc1 | 5% | ? | · | · | · | i
COc1ccc(-n2nnc(-c3nc(-c4ccc5c(c4)OCO5)no3)c2C)cc1Cl | 1% | · | · | · | · | ·
Cc1ccc(S(=O)(=O)N2CCN(c3nc(-n4cncn4)nc4ccccc34)CC2)cc1 | 0% | · | · | · | · | ·
CC(Oc1ccccc1)C(=O)NNC(=O)c1ccccn1 (stereo not drawn) | -4% | ? | ? | 25% | 0% | 4.6µM*
Cc1ccc(SCCC(=O)NCc2ccncc2)cc1 | 0% | i | -11% | -6% | -1% | ?
COc1ccc(C(=O)Nc2cccc(OCc3cc(=O)n4c5c(sc4n3)CCCC5)c2)cc1OC | 2% | i | · | · | · | i
Cc1ccc(NC(=O)CSc2cn(CC(=O)N3CCOCC3)c3ccccc23)cc1Cl | 2% | · | · | · | · | ·
Cc1ccc(-c2cn3c(n2)sc2cc(C(=O)NC4CCCCC4)ccc23)cc1 | 1% | · | · | · | · | ·
Cc1cc(C(=O)N/N=C/c2ccc(-c3ccccc3Cl)o2)n[nH]1 | 5% | ? | -36% | ? | 1% | 23µM*
COc1ccc(S(=O)(=O)N(C)CC(=O)Nc2ccc3c(c2)OCO3)cc1 | -3%[38.3 µM] | i | 9% | -2% | -7% | i
O=[N+]([O-])c1ccc2c(c1)c1ccccc1n2CCO | 0% | ? | ? | ? | -2% | 8.2µM*
CN(C)c1ccc(C(=O)OCc2ccccc2)cc1 | 1% | i | -33% | 4% | 0% | i
O=C(COC(=O)c1ccccc1)c1ccc(S(=O)(=O)N2CCCCC2)cc1 | 1% | i | -18% | 2% | -2% | i
CCCCOC(=O)c1ccc(NC(=O)c2ccc3c(c2)CCN3S(=O)(=O)c2ccccc2)cc1 | 2% | · | · | · | · | ·
CCn1nc(C)c(CN2Cc3ccccc3OC(c3ccccc3OC)C2)c1C (stereo not drawn) | -1% | · | · | · | · | ·
Cc1onc(-c2ccccc2)c1C(=O)Nc1nc(-c2ccc(F)c(F)c2)cs1 | 5% | i | ? | ? | -7% | i
COc1ccc(CNS(=O)(=O)CCNC(=O)c2cccc(OC)c2)cc1 | -1% | i | -3% | 3% | 1% | 16µM*
Cc1ccc(NC(=O)CSc2ccccc2)cc1S(=O)(=O)N1CCCCC1 | 1% | · | -5% | 6% | -2% | ·
SMILES | PINK1 expr mod | KB-3-1 tox | SW480 rereplic | MCF10A rerep | PTAP TSG101 blk | KB-V1 cytotox
C[C@H](CO)N1C[C@H](C)[C@@H](CN(C)S(C)(=O)=O)Oc2c(NC(=O)Cc3ccccc3)cccc2C1=O | 5% | i | 0.12µM* | -4% | -1% | i
CCOc1ccc(-c2cc(C(=O)N3CCN(c4ccccn4)CC3)c3ccccc3n2)cc1 | ? | 4.1µM*! | ? | ? | -2% | ?
COc1cccc(CNc2ccc(S(N)(=O)=O)cc2)c1OC | -1%[38.3 µM] | i | 18µM* | 19% | -12% | ?
COc1ccc(S(=O)(=O)NCCc2sc(C)nc2C)cc1F | 1% | ? | · | · | · | 16µM*
COc1cc(C2Oc3cc(C4Oc5cc(O)cc(O)c5C(=O)C4O)ccc3OC2CO)ccc1O (stereo not drawn) | 3% | i | 17% | 26µM* | 0% | i
O=S(=O)(Nc1ccc(NS(=O)(=O)c2ccccc2)c(Cl)c1)c1ccccc1 | -3% | i | 5% | 26% | 0% | i
O=C(NCC1Cc2cccc(-c3cncnc3)c2O1)C1CC1 (stereo not drawn) | -1% | · | · | · | · | ·
O=C(NCCc1ccccc1)C(=O)NCC(c1cccnc1)N1CCN(c2ccc(F)cc2)CC1 (stereo not drawn) | 1% | i | · | · | · | i
COc1ccccc1CNC(=O)c1cnc(N2CCCC2)nc1C | 2% | i | · | · | · | i
CCOc1cccc2sc(N(CCCN(C)C)C(=O)c3ccc(S(=O)(=O)N(CC)Cc4ccccc4)cc3)nc12 | -2% | ? | 25% | ? | -4% | 10µM*
Cn1c(N2CCOCC2)nc2c1c(=O)n(Cc1ccc(Cl)cc1)c(=O)n2C | 21%[38.3 µM] | i | 0% | 13% | -6% | 23µM*
Cc1cc(C(=O)COc2ccccc2[N+](=O)[O-])c(C)n1C1CC1 | 4% | i | 0% | -46% | -3% | ?
Cc1ccc(S(=O)(=O)c2cc3c(=O)n4ccccc4nc3n(C)c2=N)cc1C | 1% | i | -7% | 4.1µM* | -1% | i
CCN(CC)c1ccc(C(=O)OCC(=O)Nc2cccc(S(=O)(=O)NC3=NCCCCC3)c2)cc1 | 0% | ? | 23% | ? | -5% | 21µM*
Cc1c(C(=O)Nc2ccccn2)oc2ccccc12 | 2%[38.3 µM] | i | -2% | ? | -6% | 10µM*
Cc1cc(/C=C2\SC(N)=NC2=O)c(C)n1-c1ccccc1 | 0% | i | 2% | 3% | 5% | i
